Measurements: PubChem BioAssay (EPA / NIEHS)
Where “and” joins values, the source holds several entries; their conditions need not be identical. Identical values can stand only once. Records with an inconclusive call do not appear. More than one record can exist for a structure, and the calls need not agree. Calls of active or inactive are those of the source. The calls were made as follows, unless noted: active = hit-call score of the fitted dose curve at least 0.9, where 1 is the maximum; inconclusive = response in the unintended direction; inactive = score below 0.9.

Columns and labels:
[1] = target: Estrogen receptor (Homo sapiens) (UniProt P03372); assay: OT_ERa_GFPERaERE_0120: Odyssey Thera (OT) 2-hour HeLa Transcription Induction Assay for Estrogen Receptor (AID 2283382)
Summary of the method: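 Cells (human cervical HeLa) receive compound, incubate 2 hours, then are imaged for fluorescent reporter induction. Images are quantified by high content analysis, and activity is fitted as gain of signal against DMSO.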

[2] = target: Bile acid receptor (Homo sapiens) (UniProt Q96RI1); assay: OT_FXR_FXRSRC1_0480: Odyssey Thera (OT) 8-hour HEK293T Protein-Complementation Assay for Farnesoid X receptor/SRC-1 Co-activator (AID 2283383)
Summary of the method: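 PCA, HEK293T, 8 h compound exposure; FXR–SRC-1 binding reconstitutes split reporter; fluorescence intensity; positive-direction fit vs DMSO.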

[3] = target: Bile acid receptor (Homo sapiens) (UniProt Q96RI1); assay: OT_FXR_FXRSRC1_1440: Odyssey Thera (OT) 24-hour HEK293T Protein-Complementation Assay for Farnesoid X receptor/SRC-1 Co-activator (AID 2283384)
Summary of the method: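 Measures ligand-driven FXR–SRC-1 co-activator recruitment in HEK293T via fragment complementation, fluorescence intensity at 24 h. DMSO served as negative control and baseline for gain-of-signal fitting.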

[4] = target: Retinoic acid receptor RXR-alpha (Homo sapiens) (UniProt P19793); assay: OT_NURR1_NURR1RXRa_0480: Odyssey Thera (OT) 8-hour HEK293T Protein Complementation Assay for Nurr1/retinoid X receptor (RXR) (AID 2283385)
Summary of the method: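 Interaction of bait and prey reconstitutes a functional reporter, whose fluorescence was measured in HEK293T cells dosed with compound for 8 hours. Signal gain relative to DMSO defined the single endpoint.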

[5] = target: Retinoic acid receptor RXR-alpha (Homo sapiens) (UniProt P19793); assay: OT_NURR1_NURR1RXRa_1440: Odyssey Thera (OT) 24-hour HEK293T Protein Complementation Assay for Nurr1/retinoid X receptor (RXR) (AID 2283386)
Summary of the method: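 Steps: fragment-tagged Nurr1 and RXRα expressed in HEK293T; compounds added; after 24 h, complemented reporter quantified by fluorescence intensity; signal increase over DMSO fitted as the single endpoint.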

[6] = target: Peroxisome proliferator-activated receptor gamma (Homo sapiens) (UniProt P37231); assay: OT_PPARg_PPARgSRC1_0480: Odyssey Thera (OT) 8-hour Protein-Complementation Assay for Peroxisome Proliferator-activated Receptor Gamma / SRC-1 Co-activator (AID 2283387);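 also: nuclear to cytoplasmic split Venus YFP fluorescence ratio reporting PPARg SRC-1 interaction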
Summary of the method: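 Split-YFP (IFP1/IFP2) PPARg/SRC-1 reporter, HEK293T, 37 °C, 5% CO2; 8 h compound; formaldehyde fix + Draq5; high-content imaging, N/C ratio, ≥350 cells/image, positive direction vs DMSO.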

[7] = target: Peroxisome proliferator-activated receptor gamma (Homo sapiens) (UniProt P37231); assay: OT_PPARg_PPARgSRC1_1440: Odyssey Thera (OT) 24-hour Protein-Complementation Assay for Peroxisome Proliferator-activated Receptor Gamma/ SRC-1 Co-activator (AID 2283388);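 also: nuclear to cytoplasmic ratio of reconstituted Venus YFP fluorescence in fixed imaged cells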
Summary of the method: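 Protein-fragment complementation between PPARg and coactivator SRC-1 was measured by fluorescence imaging in transiently transfected HEK293T cells after 24 h treatment. Signal was quantified as N/C ratio in the 488 nm channel, with DMSO as negative control.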

[8] = CEETOX_H295R_OHPREG: CeeTox H295R High-throughput Steroidogenesis Assay for OH-Pregnenolone (OHPREG) (AID 2283434; active = hit-call score of the fitted dose curve at least 0.9, where 1 is the maximum; inactive = score below 0.9); conditions: actives raise or lower the signal
Summary of the method: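 Secreted 17alpha-hydroxypregnenolone measured by HPLC-MS/MS after liquid-liquid extraction. Human adrenal H295R cells received 48 h forskolin (10 uM) stimulation before 48 h chemical exposure at 0.1% final DMSO; MTT viability in same wells; bidirectional fit against DMSO.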

[9] = CEETOX_H295R_OHPROG: CeeTox H295R High-throughput Steroidogenesis Assay for OH-Progesterone (OHPROG) (AID 2283435; active = hit-call score of the fitted dose curve at least 0.9, where 1 is the maximum; inactive = score below 0.9;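 as to AC50: 17alpha-hydroxyprogesterone secreted into medium measured by HPLC-MS/MS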); conditions: actives raise or lower the signal
Summary of the method: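 Steps: seed H295R cells and adhere overnight; stimulate with 10 uM forskolin for 48 h; replace with chemical-containing medium (0.1% DMSO) for 48 h; extract medium with MTBE; quantify 17alpha-hydroxyprogesterone by reverse-phase C18 HPLC-MS/MS against a 7-point curve.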

[10] = CEETOX_H295R_11DCORT: CeeTox H295R High-throughput Steroidogenesis Assay for 11-Deoxycortisol (11DCORT) (AID 2283432; active = hit-call score of the fitted dose curve at least 0.9, where 1 is the maximum; inactive = score below 0.9;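 as to AC50: 11-deoxycortisol secreted into the medium measured by LC-MS/MS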); conditions: actives raise or lower the signal
Summary of the method: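 Steroidogenesis in human H295R cells: 48 h chemical exposure after forskolin priming, 11-deoxycortisol measured by LC-MS/MS.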

Measured: AC50

Chain of Peroxisome proliferator-activated receptor gamma (Homo sapiens) (P37231 whole entry, looked up, the tested form may be a part): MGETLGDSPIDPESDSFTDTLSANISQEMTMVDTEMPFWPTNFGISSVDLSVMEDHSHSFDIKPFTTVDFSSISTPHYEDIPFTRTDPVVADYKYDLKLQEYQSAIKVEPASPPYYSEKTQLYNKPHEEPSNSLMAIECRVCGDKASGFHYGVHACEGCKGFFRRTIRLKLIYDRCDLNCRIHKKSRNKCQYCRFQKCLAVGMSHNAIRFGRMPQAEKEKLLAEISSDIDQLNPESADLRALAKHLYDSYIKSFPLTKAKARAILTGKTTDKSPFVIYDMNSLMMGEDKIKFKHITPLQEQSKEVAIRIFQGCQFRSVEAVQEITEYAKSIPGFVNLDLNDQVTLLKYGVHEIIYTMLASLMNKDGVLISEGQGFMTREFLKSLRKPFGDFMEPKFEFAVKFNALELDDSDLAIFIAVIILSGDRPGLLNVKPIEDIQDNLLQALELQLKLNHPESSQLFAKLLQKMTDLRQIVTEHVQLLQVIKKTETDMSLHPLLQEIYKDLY
Chain of Estrogen receptor (Homo sapiens) (P03372 whole entry, looked up): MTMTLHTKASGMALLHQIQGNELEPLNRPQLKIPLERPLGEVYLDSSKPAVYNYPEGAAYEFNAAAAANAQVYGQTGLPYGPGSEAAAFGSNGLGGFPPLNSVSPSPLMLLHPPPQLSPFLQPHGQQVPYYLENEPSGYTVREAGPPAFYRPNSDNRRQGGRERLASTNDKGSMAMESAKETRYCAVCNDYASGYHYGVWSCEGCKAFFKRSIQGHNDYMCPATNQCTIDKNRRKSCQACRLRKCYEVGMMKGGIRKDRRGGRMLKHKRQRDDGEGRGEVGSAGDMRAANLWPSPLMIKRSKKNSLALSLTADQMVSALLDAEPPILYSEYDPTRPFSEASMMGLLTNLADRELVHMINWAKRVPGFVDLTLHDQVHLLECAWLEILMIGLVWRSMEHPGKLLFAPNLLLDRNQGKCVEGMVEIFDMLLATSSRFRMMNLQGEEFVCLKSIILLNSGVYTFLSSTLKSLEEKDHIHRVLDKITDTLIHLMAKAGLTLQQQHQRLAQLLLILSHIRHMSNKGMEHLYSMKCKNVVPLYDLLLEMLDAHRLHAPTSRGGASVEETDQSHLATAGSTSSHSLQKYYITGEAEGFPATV
Chain of Retinoic acid receptor RXR-alpha (Homo sapiens) (P19793 whole entry, looked up, the tested form may be a part): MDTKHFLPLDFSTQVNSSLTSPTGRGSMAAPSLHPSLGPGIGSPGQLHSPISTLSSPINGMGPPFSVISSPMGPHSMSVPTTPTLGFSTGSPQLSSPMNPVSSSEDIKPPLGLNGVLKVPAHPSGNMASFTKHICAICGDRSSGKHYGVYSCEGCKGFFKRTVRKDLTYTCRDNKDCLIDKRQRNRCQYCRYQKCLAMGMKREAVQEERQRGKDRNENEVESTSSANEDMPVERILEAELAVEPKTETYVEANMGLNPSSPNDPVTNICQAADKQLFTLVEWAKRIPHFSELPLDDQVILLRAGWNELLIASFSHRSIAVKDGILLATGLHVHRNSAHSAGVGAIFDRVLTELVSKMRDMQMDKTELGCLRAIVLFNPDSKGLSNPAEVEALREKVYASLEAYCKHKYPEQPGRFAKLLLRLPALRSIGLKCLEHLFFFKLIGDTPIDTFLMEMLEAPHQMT
Chain of Bile acid receptor (Homo sapiens) (Q96RI1 whole entry, looked up, the tested form may be a part): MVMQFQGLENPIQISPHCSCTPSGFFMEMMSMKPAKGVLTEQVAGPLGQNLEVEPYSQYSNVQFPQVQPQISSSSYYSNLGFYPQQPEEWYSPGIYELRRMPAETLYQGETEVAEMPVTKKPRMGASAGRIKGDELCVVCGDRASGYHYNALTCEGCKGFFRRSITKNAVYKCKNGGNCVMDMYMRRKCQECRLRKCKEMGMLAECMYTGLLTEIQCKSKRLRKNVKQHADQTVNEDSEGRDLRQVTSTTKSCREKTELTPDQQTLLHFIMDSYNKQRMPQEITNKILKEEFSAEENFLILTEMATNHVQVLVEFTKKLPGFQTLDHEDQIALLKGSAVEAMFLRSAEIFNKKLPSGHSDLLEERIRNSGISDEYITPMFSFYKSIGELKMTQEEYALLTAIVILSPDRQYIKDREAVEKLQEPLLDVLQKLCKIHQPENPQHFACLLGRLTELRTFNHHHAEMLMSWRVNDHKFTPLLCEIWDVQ

COP(=S)(OC)Oc1ccc([N+](=O)[O-])cc1
active: [2] 36.8 µM | [3] 50 µM | [9] 3.28 µM
not listed: [10]
inactive: all other assays above

COP(=O)(OC)OC=C(Cl)Cl
inactive: [1] | [4] | [5] | [6] | [7]

CC(C)OC(=O)Nc1cccc(Cl)c1
active: [2] 48.4 µM
not listed: [5] | [10]
inactive: all other assays above

CCOCN(C(=O)CCl)c1c(C)cccc1CC
inactive: [1] | [4] | [5] | [6] | [7]
active: [4] 654 nM

CC[C@H](C)[C@H]1O[C@]2(C=C[C@@H]1C)C[C@@H]1C[C@@H](C/C=C(\C)[C@@H](O[C@H]3C[C@H](OC)[C@@H](O[C@H]4C[C@H](OC)[C@@H](O)[C@H](C)O4)[C@H](C)O3)[C@@H](C)/C=C/C=C3\CO[C@@H]4[C@H](O)C(C)=C[C@@H](C(=O)O1)[C@]34O)O2 (tested in a mixture with another compound)
active: [4] 7400 nM | [5] 9.87 µM
inactive: [1] | [4] | [5] | [6] | [7] | [10] | [8] | [9]

COc1nn(CSP(=S)(OC)OC)c(=O)s1
active: [9] 13.6 µM
not listed: [4]
inactive: all other assays above

O=[N+]([O-])/N=C1\NCCN1Cc1ccc(Cl)nc1
inactive: all assays above

CCc1ccc(C(=O)NN(C(=O)c2cc(C)cc(C)c2)C(C)(C)C)cc1
active: [3] 10.6 µM
inactive: all other assays above

O=S1OCC2C(CO1)C1(Cl)C(Cl)=C(Cl)C2(Cl)C1(Cl)Cl (stereo not drawn)
inactive: [1] | [6] | [7]
active: [2] 39.2 µM

O=C1c2ccccc2C(=O)N1SC(Cl)(Cl)Cl
inactive: [1] | [3] | [6] | [7] | [8] | [9]

CCN(CC)C(=O)SCc1ccc(Cl)cc1
active: [2] 40 µM | [10] 24.6 µM | [8] 19.3 µM
not listed: [5]
inactive: all other assays above

CNC(=O)/C=C(\C)OP(=O)(OC)OC
not listed: [2]
inactive: all other assays above

CNC(=O)Oc1cccc(N=CN(C)C)c1
inactive: [1] | [2] | [6] | [7] | [8] | [9]

CC(C)N(C(=O)COc1nnc(C(F)(F)F)s1)c1ccc(F)cc1
inactive: all assays above

CN1CSC(=S)N(C)C1
inactive: [1] | [2] | [3] | [6] | [7]

CCCN(CCC)c1c([N+](=O)[O-])cc(C(F)(F)F)cc1[N+](=O)[O-]
active: [2] 30.7 µM
not listed: [10]
inactive: all other assays above

O=C(Nc1ccccc1)Nc1cnns1
inactive: [1] | [3] | [6] | [7]

CCC(C)Nc1c([N+](=O)[O-])cc(C(C)(C)C)cc1[N+](=O)[O-] (stereo not drawn)
active: [1] 12.2 µM | [4] 84.6 µM and 73.7 µM | [5] 83.6 µM | [10] 74.6 µM | [8] 74.5 µM | [9] 71.7 µM
inactive: [5] | [6] | [7]

CCC(C)(C)C(=O)OC1=C(c2ccc(Cl)cc2Cl)C(=O)OC12CCCCC2
inactive: [1] | [4] | [6] | [8]
active: [2] 47.5 µM | [3] 41 µM | [5] 33 µM and 70.8 µM | [6] 16 µM | [7] 38.7 µM and 50 µM | [10] 1.11 µM | [9] 2.29 µM

OCCOc1ccccc1
not listed: [8] | [9] | [10]
inactive: all other assays above

CC1(c2ccc(Oc3ccccc3)cc2)OC(=O)N(Nc2ccccc2)C1=O (stereo not drawn)
inactive: [1] | [6] | [7]
active: [2] 1.94 µM | [3] 1.68 µM

Cc1[nH]c(=O)n(C(C)(C)C)c(=O)c1Cl
not listed: [8] | [9] | [10]
inactive: all other assays above

CCCN(CCOc1c(Cl)cc(Cl)cc1Cl)C(=O)n1ccnc1
active: [2] 11.7 µM | [3] 12.4 µM | [4] 11900 nM | [10] 0.374 µM | [8] 0.159 µM
inactive: [5] | [6] | [7] | [9]

CC(C)(C)C(O)/C(=C\c1ccc(Cl)cc1Cl)n1cncn1 (stereo not drawn)
active: [1] 93.6 µM
inactive: [6] | [7] | [10] | [8] | [9]

CC1(C)C(C=C(Cl)Cl)C1C(=O)OC(C#N)c1ccc(F)c(Oc2ccccc2)c1 (stereo not drawn)
not listed: [2] | [3] | [5]
inactive: all other assays above

O=S(=O)(O)C(F)(F)C(F)(F)C(F)(F)C(F)(F)C(F)(F)C(F)(F)C(F)(F)C(F)(F)F
inactive: [4] | [5] | [6] | [7]

CC(C)(C)C(O)C(Oc1ccc(Cl)cc1)n1cncn1 (stereo not drawn)
active: [9] 18.3 µM and 3.14 µM and 3.31 µM
inactive: [4] | [5] | [6] | [7] | [8] | [9]

C#CCN1C(=O)COc2cc(F)c(N3C(=O)C4=C(CCCC4)C3=O)cc21
not listed: [2] | [3]
inactive: all other assays above

O=C(O)C(F)(F)C(F)(F)C(F)(F)C(F)(F)C(F)(F)C(F)(F)C(F)(F)F
inactive: [4] | [5]

O=C(O)COc1ccc(Cl)cc1Cl
inactive: [4] | [5] | [10] | [8] | [9]

ClC1C(Cl)C(Cl)C(Cl)C(Cl)C1Cl (stereo not drawn)
active: [8] 50 µM
not listed: [1] | [9] | [10]
inactive: all other assays above

Clc1ccccc1-c1nnc(-c2ccccc2Cl)nn1
not listed: [2] | [3] | [10]
inactive: all other assays above

N#Cc1c(Cl)c(Cl)c(Cl)c(C#N)c1Cl
active: [4] 76.5 nM
not listed: [2] | [3] | [5]
inactive: all other assays above

CNC(=O)Oc1ccccc1OC(C)C
not listed: [2] | [3]
inactive: all other assays above

O=C(O)CCCOc1ccc(Cl)cc1Cl
inactive: [4] | [5] | [6] | [7]

O=C(NC(=O)c1c(F)cccc1F)Nc1ccc(OC(F)(F)C(F)OC(F)(F)F)c(Cl)c1 (stereo not drawn)
not listed: [2] | [3]
inactive: all other assays above

CCC(C)(NC(=O)c1cc(Cl)c(C)c(Cl)c1)C(=O)CCl (stereo not drawn)
active: [1] 45 µM
inactive: [4] | [6] | [7]

CCOC1Oc2ccc(OS(C)(=O)=O)cc2C1(C)C (stereo not drawn)
active: [1] 53.4 µM
inactive: [4] | [5] | [6] | [7]

Oc1ccc(Cl)cc1Cc1ccccc1
inactive: [4] | [5] | [6] | [7] | [8]
active: [10] 77.7 µM

Oc1cc(Cl)ccc1Oc1ccc(Cl)cc1Cl
active: [2] 11.9 µM | [3] 12 µM | [4] 11.9 µM and 11.6 µM
not listed: [1] | [5]
inactive: all other assays above

C[C@H]1[C@H](c2ccc(Cl)cc2)SC(=O)N1C(=O)NC1CCCCC1
not listed: [2] | [3] | [4]
inactive: all other assays above

CNC(=O)CSP(=S)(OC)OC
not listed: [2] | [3] | [10]
inactive: all other assays above

N#CN
inactive: [1] | [4] | [6] | [7]

COP(=S)(OC)Oc1ccc(SC)c(C)c1
active: [10] 41.5 µM | [9] 21.5 µM
not listed: [2] | [3]
inactive: all other assays above

O=[N+]([O-])c1c(Cl)c(Cl)c(Cl)c(Cl)c1Cl
not listed: [2] | [3] | [5]
inactive: all other assays above
